Data reported in PubChem BioAssay.
For part of these data: Measured potencies and affinities stand elsewhere. The source made the active and inactive calls. Unless noted, how the calls were made is not given here.

Key:
[1] = biological target: Cell division control protein 42 homolog (Homo sapiens) (UniProt P60953); assay: inhibition of fluorescent GTP binding to constitutively active Cdc42 – biochemical, multiplex bead flow cytometry, Bodipy-FL-GTP, dose response (AID 1333;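 active means fitted half-maximal concentration within the tested dose range, moderate curve steepness, a statistically real signal drop, and little compound fluorescence or tag-binding interference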)
Chain of Cell division control protein 42 homolog (Homo sapiens) (P60953 whole entry, looked up): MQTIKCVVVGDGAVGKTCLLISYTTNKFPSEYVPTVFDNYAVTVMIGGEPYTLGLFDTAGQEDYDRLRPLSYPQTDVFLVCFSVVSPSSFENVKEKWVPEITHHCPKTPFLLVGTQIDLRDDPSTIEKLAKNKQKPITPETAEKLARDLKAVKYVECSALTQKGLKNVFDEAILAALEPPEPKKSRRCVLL

[2] = biological target: Cell division control protein 42 homolog (Homo sapiens) (UniProt P60953); assay: inhibition of fluorescent GTP binding to wildtype Cdc42 – biochemical, multiplex bead flow cytometry, Bodipy-FL-GTP, dose response (AID 1334;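 active means fitted half-maximal concentration within the tested range, moderate curve steepness, significant signal drop, and little compound fluorescence or bead-linkage interference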); conditions: bead-based flow cytometry, Bodipy-FL-GTP binding to GST-Cdc42; at 100 µM (top of the series) unless noted
[3] = biological target: GTPase HRas (Homo sapiens) (UniProt P01112); assay: Ras wt fluorescent GTP loading blockade – biochemical, wildtype, multiplex bead flow cytometry, dose response (AID 1335;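 active means fitted half-maximal concentration within 10 nM to 100 µM, steepness 0.5 to 2, significant signal drop, low assay interference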); conditions: bead-based flow cytometry, Bodipy-GTP binding to GST-Ras; at 100 µM (top of the series) unless noted
Chain of GTPase HRas (Homo sapiens) (P01112 whole entry, looked up): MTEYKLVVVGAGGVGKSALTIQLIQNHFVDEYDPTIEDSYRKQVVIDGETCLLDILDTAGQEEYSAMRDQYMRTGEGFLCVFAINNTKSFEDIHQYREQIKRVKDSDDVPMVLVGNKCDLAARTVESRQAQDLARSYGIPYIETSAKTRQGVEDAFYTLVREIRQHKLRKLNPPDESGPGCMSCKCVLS

[4] = system: Ras-related protein Rab-7a (dog), GTP binding; assay: blockers of fluorescent GTP binding to Rab7 – biochemical, wildtype, multiplex bead flow cytometry, dose response (AID 1336)
[5] = biological target: Ras-related C3 botulinum toxin substrate 1 (Homo sapiens) (UniProt P63000); assay: inhibition of wildtype Rac1 nucleotide loading – biochemical, multiplex bead flow cytometry, dose response (AID 1340;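 active means dose curve with midpoint inside tested range, moderate steepness, plateau gap beyond fit error, low compound glow and bead-link interference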); conditions: GST-Rac1 beads, Bodipy-FL-GTP binding; at 100 µM (top of the series) unless noted
[6] = biological target: GTPase HRas (Homo sapiens) (UniProt P01112); assay: blockade of GTP loading onto mutant Ras – biochemical, activated mutant, multiplex bead flow cytometry, dose response (AID 1341;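 active means dose-response curve with midpoint inside the tested range, moderate steepness, significant amplitude and little compound fluorescence or bead-attachment interference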;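 further: GST-tagged constitutively activated Ras mutant immobilized on beads and multiplexed with other GTPases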)

Row | Structure (SMILES) | outcome [1] | fluorescence, percent of control (lower = inhibition) [2] [%] | GTP binding, percent of control [3] [%] | outcome [4] | GTP binding signal, raw median fluorescence (lower = inhibition) (MCF (arbitrary fluorescence units)) [5] | outcome [6]
1 | COc1ccc(CC(=O)Nc2ccc(S(=O)(=O)NC(C)C)cc2)cc1 | inactive | 51.9 | 66.7 | inactive | 0 | inactive
2 | Cc1nc2c(-c3ccc(Cl)cc3)c(C)[nH]n2c(=O)c1Cc1ccccc1 | inactive | 34.5 | 75.9 | inactive | 158 | inactive
3 | CCOC(=O)C1(Cc2cccc(F)c2)CCN(Cc2nc(CC)[nH]c2C)CC1 | inactive | 48.2 | 90.4 | inactive | 274 | inactive
4 | COc1cccc(CNCc2sc(C(=O)O)cc2C)c1 | inactive | 62.1 | 87.2 | inactive | 33.8 | inactive
5 | Cc1ccc(Nc2n[nH]c(C)c2[N+](=O)[O-])c(C)c1 | inactive | 52.6 | 65.8 | inactive | 194 | inactive
6 | Cc1cc(C)n2nc(C(=O)Nc3ccc(S(=O)(=O)N4CCCC4)cc3)nc2n1 | inactive | 37 | 82.5 | inactive | 257 | inactive
7 | CCN1C(=O)/C(=C/C=C2/Sc3ccc4ccccc4c3N2CCO)SC1=S | inactive | 27.6 | 59.2 | inactive | 179 | inactive
8 | Cc1c(NC(=O)CCN2C(=O)c3ccccc3C2=O)c(=O)n(-c2ccccc2)n1C | inactive | 42.1 | 90.3 | inactive | 322 | inactive
9 | COc1ccc(C(=O)Nn2c(SCC(=O)c3ccccc3)nc3ccccc3c2=O)cc1 | inactive | 71.5 | 119 | inactive | 135 | inactive
10 | O=C(Nc1ccccc1F)c1ccccc1-c1ccccc1 | inactive | 47.5 | 60.2 | inactive | 203 | inactive
11 | Cc1ccc(-c2c(C(=O)O)c(C(=O)O)c3n2CCC3)cc1 | inactive | 32.3 | 78.1 | inactive | 239 | inactive
12 | CC(=O)Nc1ccc(/C=N/NC(=O)CCN2CCN(c3ccccc3)CC2)cc1 | inactive | 33.8 | 74.7 | inactive | 140 | inactive
13 | S=c1[nH]nc(-c2ccco2)n1-c1ccccc1Cl | inactive | 26.1 | 60.5 | inactive | 231 | inactive
14 | Cc1ccc(Sc2c(C)nn(C(=O)C3CC3)c2C)cc1 | inactive | 28.8 | 78.5 | inactive | 236 | inactive
15 | O=C(Cn1cnc2cc([N+](=O)[O-])ccc2c1=O)NCc1ccc(Cl)cc1 | inactive | 34.9 | 82.3 | inactive | 192 | inactive
